Data: PubChem BioAssay
The source made the active and inactive calls. Unless noted, the rule behind the calls is not given here.

Assays:
[1] = test system: Wnt5a (protein binding on small-molecule microarray); assay: Wnt5a binders on small-molecule microarray, primary screen, biophysical, 635/667 nm fluorescence (AID 1142); conditions: 635 nm fluorescence, higher = more signal;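 note: fluorescence read at 667 nm with signal to noise per printed feature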
[2] = cell viability in Huh7 cells, primary screen, cytotoxicity control for HCV replication inhibitor project, CellTiter-Glo luminescence, basal, 48 h (AID 1143); conditions: Huh7 HCV replicon, higher = more signal, called active from +8 up or from −8 down;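 note: Huh7 hepatoma cells carrying a hepatitis C replication reporter with no stimulus; test concentration not given here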
[3] = P. aeruginosa biofilm formation inhibitors, primary screen, PAO1 strain, BacTiter-Glo luminescence, LB-PBS (AID 1144); conditions: 12 h, higher = more signal
[4] = CREB reporter modulators without forskolin, primary screen, cell-based, PC12, CRE-LacZ reporter, unstimulated (AID 1145); conditions: no forskolin, luminescence, 4.5 h, higher = more signal, called active from +8 up or from −8 down
[5] = CREB reporter modulators under forskolin, primary screen, cell-based, PC12, CRE-LacZ reporter, forskolin-stimulated (AID 1146); conditions: luminescence, 4.5 h, higher = more signal, called active from +8 up or from −8 down;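 note: PC12 cells with 6xCRE LacZ reporter stimulated by forskolin 10 µM; beta-galactosidase reporter signal reflecting CREB driven transcription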
[6] = target: Streptavidin (Streptomyces avidinii) (UniProt P22629); assay: streptavidin binders on small-molecule microarray, primary screen, artefact control for SMM compound annotation, biophysical, 635/667 nm fluorescence (AID 1147); conditions: streptavidin binding, higher = more signal;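 note: signal reflects streptavidin binding to arrayed compounds as a control protein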
Chain of Streptavidin (Streptomyces avidinii) (P22629 whole entry, looked up): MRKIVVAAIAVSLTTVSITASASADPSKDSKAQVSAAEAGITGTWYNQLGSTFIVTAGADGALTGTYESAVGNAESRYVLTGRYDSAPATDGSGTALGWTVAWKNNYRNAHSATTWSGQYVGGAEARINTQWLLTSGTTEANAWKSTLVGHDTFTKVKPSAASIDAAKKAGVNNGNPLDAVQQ

[7] = small-molecule binders of probe aInhba, primary screen, biochemical, small-molecule microarray, 635/667 nm fluorescence (AID 1148); conditions: higher = more signal;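 note: score merges 667nm spot fluorescence with signal-to-noise for antibody binding to printed compounds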
Torsin-1A (Homo sapiens) [8] = target: Torsin-1A (Homo sapiens) (UniProt O14656); assay: torsin A binders from cell lysate, primary screen, small-molecule microarray, wild-type, 635/667 nm (AID 1149); conditions: COS7 hTOR1A-WT lysate, 635 nm fluorescence, higher = more signal
Chain of Torsin-1A (Homo sapiens) (O14656 whole entry, looked up): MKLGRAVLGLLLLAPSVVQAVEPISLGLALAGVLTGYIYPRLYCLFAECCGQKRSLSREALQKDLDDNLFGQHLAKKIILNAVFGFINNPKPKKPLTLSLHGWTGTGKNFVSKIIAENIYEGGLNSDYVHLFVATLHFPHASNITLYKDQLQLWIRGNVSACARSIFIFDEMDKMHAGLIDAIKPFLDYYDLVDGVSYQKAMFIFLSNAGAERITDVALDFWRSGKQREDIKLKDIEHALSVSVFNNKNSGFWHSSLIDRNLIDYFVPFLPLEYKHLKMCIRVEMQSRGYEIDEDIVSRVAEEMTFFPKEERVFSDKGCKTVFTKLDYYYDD

Torsin-1A (Homo sapiens) [9] = target: Torsin-1A (Homo sapiens) (UniProt O14656); assay: small-molecule binders of mutant TOR1A in lysate, primary screen, cell lysate, small-molecule microarray, COS7 lysate, 635/667 nm fluorescence (AID 1150); conditions: COS7 hTOR1A mutant lysate, 635 nm fluorescence, higher = more signal;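 note: score pools 667 nm emission and signal to noise measuring lysate protein binding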
[10] = test system: Sonic hedgehog protein (Shh); assay: small-molecule binders of Shh protein, primary screen, biochemical, small-molecule microarray, 635/667 nm fluorescence (AID 1151); conditions: small-molecule microarray binding, 635 nm fluorescence; higher = more signal;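 note: Shh protein binding to compounds spotted on small-molecule microarray slides; score combines spot fluorescence intensity with signal-to-noise across triplicate slides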

Row | SMILES | composite z-score [1] | z-score [2] | z-score [3] | z-score [4] | z-score [5] | composite z-score [6] | composite z-score [7] | composite z-score (Torsin-1A (Homo sapiens) [8]) | composite z-score (Torsin-1A (Homo sapiens) [9]) | composite z-score [10]
1 | O=C1N(Cc2ccccc2)c2ccccc2C[C@@]12N=C(c1ccc(OCCCO)cc1)O[C@H]2c1ccccc1 | 0.378 | -3.89 (inactive) | -0.34 (inactive) | 1.87 (inactive) | -0.483 (inactive) | 0.798 | -0.0963 | -0.133 | 0.318 | 1.34
2 | CCCCC(=C=CC[C@@H](O)c1ccc(OCCO)cc1)CCO | -0.032 | -1.75 (inactive) | 0.234 (inactive) | 7.73 (inactive) | -0.882 (inactive) | -0.217 | 0.0342 | 0.112 | 0.654 | 0.98
3 | CCCCCCCCCCC(O)C1C=CC2C(=O)N(C)C(=O)C2N1Nc1ccccc1 (stereo not given) | -0.56 | -0.776 (inactive) | 0.178 (inactive) | 0.819 (inactive) | 0.848 (inactive) | -0.925 | -0.474 | -0.0378 | 0.213 | -1.5
4 | CCCCC(=C=CC[C@@H](O)c1ccccc1OCCO)C[C@@H](O)c1ccccn1 | -0.11 | -0.675 (inactive) | -0.138 (inactive) | 2.72 (inactive) | -0.446 (inactive) | -0.231 | -0.024 | -0.245 | 0.495 | 0.897
5 | [N-]=[N+]=NCc1ccccc1[C@H]1OC(c2ccc(OCCCO)cc2)=N[C@@]1(Cc1ccccc1N=[N+]=[N-])C(=O)O | 0.322 | -1.16 (inactive) | 0.159 (inactive) | -0.137 (inactive) | -0.763 (inactive) | 1.55 | 0.147 | 0.136 | 0.691 | -0.141
6 | CC(C)c1ccc(NN2C(C(O)C(C)c3ccccc3)C=CC3C(=O)N(c4ccccc4)C(=O)C32)cc1 (stereo not given) | 0.981 | 0.0469 (inactive) | -0.692 (inactive) | 0.619 (inactive) | 0.939 (inactive) | 2.11 | 0.864 | 0.326 | 1.12 | 0.461
7 | CC(C)C(=C=CC[C@H](O)c1cccc(OCCO)c1)C[C@H](O)c1ccccn1 | -0.103 | -0.667 (inactive) | -1.06 (inactive) | 2.25 (inactive) | 0.42 (inactive) | -0.502 | -0.0986 | -0.256 | 0.0951 | 1.45
8 | C[C@]1(C(=O)NCC(F)(F)F)c2ccccc2C(=O)N(Cc2cc(C(F)(F)F)cc(C(F)(F)F)c2)[C@H]1c1ccc(CO)cc1 | -0.127 | -0.286 (inactive) | 0.878 (inactive) | 0.324 (inactive) | 0.0167 (inactive) | -0.7 | -0.0963 | -0.469 | -0.34 | -0.21
9 | C=CC[C@H](O)c1ccc(O)c2ccccc12 | 0.188 | 0.273 (inactive) | -0.725 (inactive) | 6.45 (inactive) | 1.82 (inactive) | 0.881 | -0.101 | 0.172 | 0.46 | 1.96
10 | CC[C@@H](O[Si](C#C[Si](C(C)C)(C(C)C)C(C)C)(C(C)C)C(C)C)c1cn([C@H](CO)Cc2ccccc2)nn1 | -0.142 | 0.0926 (inactive) | -0.805 (inactive) | -0.607 (inactive) | -0.038 (inactive) | 0.391 | 0.0104 | 0.0922 | -0.209 | 1.24
11 | C=C(CC1([C@@H](NP(=O)(c2ccccc2)c2ccccc2)[C@H]2C[C@@H]2CCCC)CC1)c1cccc(OC)c1 | 0.0445 | -1.65 (inactive) | 0.496 (inactive) | 0.0109 (inactive) | 0.276 (inactive) | 0.566 | 0.0227 | -0.547 | -0.302 | -0.836
12 | CC(C)(C)OC(=O)CC[C@@]1(C(N)=O)N=C(c2ccc(OCCCO)cc2)O[C@@H]1c1ccccc1CN=[N+]=[N-] | 1.07 | -0.57 (inactive) | 0.938 (inactive) | 0.171 (inactive) | 0.638 (inactive) | -0.0644 | 0.278 | 0.612 | 1.08 | -0.425
13 | CC1(C)OB(/C=C\CC(OC(=O)c2ccncc2)c2ccccc2)OC1(C)C (stereo not given) | 0.496 | -0.635 (inactive) | 0.135 (inactive) | 3.3 (inactive) | 0.174 (inactive) | -0.452 | -0.383 | 0.432 | -0.232 | -0.476
14 | COCCOC(=O)N1C(=O)[C@@]2(c3cc(C#CC4=CCCCC4)ccc31)[C@H](C(=O)N1CCCCCCC1)[C@H]1C(=O)O[C@H](c3ccccc3)[C@H](c3ccccc3)N1[C@@H]2c1ccccc1OCCO | 0.393 | -5.21 (inactive) | -1.33 (inactive) | -1.7 (inactive) | -1.11 (inactive) | 1.04 | 0.806 | 0.801 | 0.824 | 1.62
15 | COC(=O)[C@@]1(Cc2ccc(F)cc2)[C@H]2c3cc(C(=O)N(C)C)n(CCF)c3C[C@H]2CN1C(=O)c1ccccc1 | 0.101 | -1.56 (inactive) | -0.501 (inactive) | -0.375 (inactive) | 0.25 (inactive) | 0.471 | 0.117 | 0.632 | 0.606 | -0.447
16 | C=CCN1C(=O)[C@]2(O[C@H](CCO)[C@@H]([Si](C)(C)c3ccc(OC)cc3)[C@@H]2C)c2cc(N3C(=O)c4ccccc4Oc4ccccc43)ccc21 | 0.169 | -7.94 (inactive) | -0.323 (inactive) | 22.6 (active) | -3.24 (inactive) | 0.763 | -0.045 | 0.493 | 0.418 | 0.804
17 | C[C@H]1C2[C@H](Cc3ccccc3)NC(=O)[C@]23C(=O)N[C@@H](Cc2ccccc2)C(=O)N2CCC[C@H]2C(=O)NC/C=C/CC/C=C/C3[C@@H]2O[C@]12C (stereo not given in full) | 0.241 | -2.38 (inactive) | -0.165 (inactive) | 0.941 (inactive) | -0.688 (inactive) | -0.423 | -0.0986 | -0.0723 | 0.49 | 0.975
18 | COc1cc2c(cc1O)C(C)N(Cc1sc3ccccc3c1Cl)CC2 (stereo not given) | -0.434 | -0.693 (inactive) | -0.432 (inactive) | -0.258 (inactive) | -0.487 (inactive) | 0.105 | 0.0021 | -1.22 | -1.28 | -0.985
19 | COc1cc2c(cc1OC)CN(C(=O)[C@@H]1[C@H]3C(=O)O[C@H](c4ccccc4)[C@H](c4ccccc4)N3[C@H](c3ccc(O)cc3)[C@@]13C(=O)Nc1ccc(C#CC4=CCCCC4)cc13)CC2 | 0.236 | -1.56 (inactive) | -0.376 (inactive) | -0.375 (inactive) | -0.493 (inactive) | 1.03 | 0.271 | 0.335 | 0.794 | 1.07
20 | C=C(CCCC)/C(=C/C[C@@H](OC(C)=O)c1ccc(OCCO)cc1)c1cc(C(=O)OC)ccc1OC | -0.0169 | -3.57 (inactive) | 0.412 (inactive) | 5.45 (inactive) | 0.574 (inactive) | 0.313 | -0.176 | 0.929 | 0.687 | 1.04
21 | CCOC(=O)C[C@H]1[C@H](OC(=O)c2ccc(-c3ccccc3)cc2)[C@@H](NC(=O)C2CCCCC2)c2cc(OCCCO)ccc2N1C(=O)Cc1ccc(OC)cc1 | -0.12 | -0.137 (inactive) | -0.105 (inactive) | -0.155 (inactive) | -0.185 (inactive) | 0.226 | -0.0259 | 0.061 | 0.391 | 0.106
22 | C=CC[C@]1(C(=O)NCCN2CCOCC2)N=C(c2ccc(OCCCO)cc2)O[C@H]1c1ccccc1 | 0.891 | -0.541 (inactive) | 0.154 (inactive) | 2.55 (inactive) | -0.0077 (inactive) | 0.416 | 0.119 | 2.03 | 1.44 | 0.638
23 | CC(C)N1C(=O)[C@@]2(Cc3ccccc31)c1ccccc1C(=O)N(Cc1ccccc1C(F)(F)F)[C@H]2c1ccc(CO)cc1 | 0.15 | -0.222 (inactive) | -0.121 (inactive) | 0.155 (inactive) | 0.176 (inactive) | -0.0569 | 0.46 | -0.375 | -0.139 | 0.376
24 | C=CCNC(=O)[C@@H]1[C@H]2C(=O)O[C@H](c3ccccc3)[C@H](c3ccccc3)N2[C@H](c2ccc(O)cc2)[C@@]12C(=O)N(C(=O)OCCOC)c1ccc(C#CCC(C(=O)OC)C(=O)OC)cc12 | 0.259 | -3.02 (inactive) | 0.132 (inactive) | -0.438 (inactive) | 0.416 (inactive) | 0.0198 | 0.0074 | 0.586 | 1.3 | 1.37
25 | C=CCOC(=O)[C@@H]1[C@H]2C(=O)O[C@H](c3ccccc3)[C@H](c3ccccc3)N2[C@H](c2ccc(OCCOC(=O)[C@@H]3C[C@@H]4C(=O)N[C@@H](CC(C)C)C(=O)N4[C@@H]3c3ccc(O)cc3)cc2)[C@@]12C(=O)Nc1ccc(I)cc12 | 0.601 | -0.259 (inactive) | -0.282 (inactive) | -0.655 (inactive) | -1.23 (inactive) | 0.834 | 1.27 | 0.271 | 0.506 | 2.2
26 | CN(C)CCCC[C@@H]1NC(=O)[C@H]2C[C@@H](C(=O)NCCCCCCNC(=O)CS)[C@@H](c3cccc(OCCO)c3)N2C1=O | 0.1 | 1.17 (inactive) | -0.444 (inactive) | -0.809 (inactive) | -1.09 (inactive) | 0.0448 | -0.101 | 0.0638 | 0.767 | 0.871
27 | COCCCNC(=O)[C@@]1(Cc2ccccc2I)c2ccccc2C(=O)N(Cc2ccccc2OC)[C@H]1c1ccc(CO)cc1 | -0.43 | -3.39 (inactive) | 0.767 (inactive) | 0.531 (inactive) | -0.797 (inactive) | -0.67 | -0.162 | 0.884 | 0.431 | -0.845
